Assay results from PubChem BioAssay (NCI).
About 83,000 compounds went through this panel and 20% of them were active in at least one assay; those are over-represented in the sample as a whole.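 Each cell line was grown in a 96-well plate and treated with one concentration of compound for 48 hours. Values below 10 were considered active.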 A number with no mark means an inactive call. Active and inactive are the calls of the source.

Tests used:
Test in all cases: NCI-60 one-dose screen, 48 h (100 = growth as untreated, 0 = no growth, -100 = all killed)
Settings in all cases: 10 µM unless noted
T-47D breast = system: T-47D breast
BT-549 breast = system: BT-549 breast
MDA-MB-435 melanoma = system: MDA-MB-435 melanoma
SW-620 colon = system: SW-620 colon
MCF7 breast = system: MCF7 breast
HCT-116 colon = system: HCT-116 colon
HCC-2998 colon = system: HCC-2998 colon
KM12 colon = system: KM12 colon

Compound | growth (T-47D breast) | growth (BT-549 breast) | growth (MDA-MB-435 melanoma) | growth (SW-620 colon) | growth (MCF7 breast) | growth (HCT-116 colon) | growth (HCC-2998 colon) | growth (KM12 colon)
NC1=C(Br)C(=O)c2ncccc2C1=O | 15.3% | -81.2% (active) | -96.2% (active) | -88.4% (active) | -57.2% (active) | -46.4% (active) | 26.9% | 24.5%
O=C(Nc1ccc(Cl)c(Cl)c1)OCc1ccco1 | 38.4% | 31.6% | 0.451% (active) | 40.4% | 14.8% | 26.6% | 56.4% | 8.03% (active)
Cc1ccc(Nc2ccc(O)c3c2C(=O)c2c(O)ccc(Nc4ccc(C)cc4)c2C3=O)cc1 | 96.9% | 113% | 104% | 103% | 98% | 93.5% | 113% | 112%
O=C1Nc2ccc(Br)cc2C1=O | 96.2% | 105% | 98.3% | 86% | 91.5% | 94.2% | 111% | 96.7%
CCCCCCN(CCCCCC)CCCNc1nccc2ccccc12 | -13.6% (active) | 39.7% | 0.549% (active) | 6.78% (active) | -28% (active) | 8.24% (active) | -59.4% (active) | 9.96% (active)
O=C1C=CC(=O)N1C1CCCCCCCCCCC1 | 56.9% | 87.5% | 82.6% | -27.4% (active) | 69.8% | 0.595% (active) | 106% | 104%
CCN(CC)CCNC(Cc1ccccc1)c1ccc(OCc2ccccc2)cc1 (stereo not given) | 68.5% | 76.8% | 26.7% | 77.2% | 78.2% | 49.9% | 45.4% | 80.7%
CN(C)c1ccc(/C=C/c2nccc3ccccc23)cc1 | 40.2% | 84.1% | 55.7% | 84.1% | 30.6% | 81.5% | 82.9% | 73.3%
Nc1ccc(Oc2ccccc2)c(Cl)c1 | 86.6% | 97.6% | 93.6% | 107% | 95.6% | 79.3% | 113% | 104%
O=C1c2ccccc2C(=O)c2c(O)c(Cl)cc(O)c21 | 28.1% | 98.7% | 102% | 72.6% | 49.9% | 6.19% (active) | 102% | 83.7%
CN(C)CCSC1=Nc2ccc(Cl)cc2C(c2ccccc2Cl)N(C)C1 (stereo not given) | 57.9% | 76.4% | 62.2% | 87.4% | 27.8% | 65.1% | 81% | 61.6%
O=[N+]([O-])c1ccc(C(Br)c2ccc([N+](=O)[O-])cc2)cc1 | 83.8% | 77.3% | 64.8% | 11.1% | 70.8% | 21.3% | 90.4% | 60.3%
CC(=O)OC1CC2CCC1(C)C2(C)C (stereo not given) | 99.2% | 112% | 96.4% | 98.1% | 103% | 107% | 108% | 104%
O=C(CCl)N1c2ccccc2Sc2c1ccc1ccccc21 | 84.3% | 36.9% | 80.2% | 11.1% | 66.8% | 16.4% | 98.5% | 87.2%
C/C(=N\NC(=S)N1CC2CCC(CC2)C1)c1ccccn1 | 17.4% | 30.4% | 11.5% | 14.3% | 13.3% | 7.24% (active) | 29.3% | 9.58% (active)
NC(=S)Nc1ccc2c(c1)Cc1ccccc1-2 | 81.9% | 79.4% | 110% | 94.7% | 70.1% | 94.8% | 97.6% | 95.1%
CCCCCCCCCCCCCCCCSC(=NCC)NCC | 8.09% (active) | 64.4% | -89.7% (active) | -71.7% (active) | -66.3% (active) | -94.3% (active) | -64.9% (active) | -30.7% (active)
O=Nc1ccc2ccccc2c1O | 51.5% | 100% | -73.9% (active) | 61.8% | 69.9% | 6.58% (active) | 103% | 79.3%
CCCCN(CCCC)CCCCCCCCCCO | 94.6% | 102% | 107% | 103% | 99% | 90.2% | 103% | 103%

Compound | growth (T-47D breast) | growth (BT-549 breast) | growth (MDA-MB-435 melanoma) | growth (SW-620 colon) | growth (MCF7 breast) | growth (HCT-116 colon) | growth (HCC-2998 colon) | growth (KM12 colon)
COc1cc(-c2ccc(-[n+]3nc(-c4ccc([N+](=O)[O-])cc4)nn3-c3ccc([N+](=O)[O-])cc3)c(OC)c2)ccc1-[n+]1nc(-c2ccc([N+](=O)[O-])cc2)nn1-c1ccc([N+](=O)[O-])cc1 | -34.2% (active) | 26.9% | -58.4% (active) | 2.63% (active) | -65% (active) | 6.85% (active) | 29.8% | 25.4%
CCCCCCCCCCCC1=NCCCN1CCCC | 97.4% | 94.6% | 110% | 97.5% | 91.1% | 83.6% | 75.7% | 103%
O=C(NOC(=O)c1ccccc1)c1ccccc1 | 101% | 107% | 96.4% | 93.8% | 107% | 95.7% | 112% | 101%
NCCCN(CCCN)CCCNCc1c2ccccc2c(CNCCCN(CCCN)CCCN)c2ccccc12 | 80.9% | 103% | 107% | 100% | 97.1% | 90.6% | 97.6% | 97.2%
CN=C(N)N/N=C(\c1ccccc1)c1ccc(Br)cc1 | 39.3% | 21.5% | -60.8% (active) | 29.4% | 4.81% (active) | 8.58% (active) | -61.1% (active) | 9.22% (active)
O=C(NNc1ccccc1)OCc1ccccc1 | 69% | 83.1% | 34.1% | 54.3% | 104% | 66% | 75.4% | 19.8%
O=C1/C(=C/c2ccccn2)CCc2ccccc21 | 84.9% | 106% | 88.5% | 85.5% | 59.4% | 90.4% | 100% | 86.9%
CC1(C)N=c2cc3c(cc2N1c1ccc(Cl)cc1)=Nc1ccccc1N3c1ccc(Cl)cc1 | 25.1% | 44% | 77.9% | 53.5% | 28.9% | -41.3% (active) | 36.9% | 77%
COc1ccc(/C=C2/C(=O)ON=C2C)cc1 | 93% | 107% | 109% | 103% | 106% | 112% | 103% | 113%
Nc1cccc2cccc([N+](=O)[O-])c12 | 113% | 105% | 108% | 106% | 86.6% | 104% | 103% | 113%
CCCCCCC1N=C(N)N=C(N)N1c1cccc(Cl)c1 (stereo not given) | 51.8% | 25.2% | 24.1% | 27% | 22.4% | 16.6% | 10.3% | 18.6%
CCCOS(=O)(=O)c1ccccc1 | 109% | 129% | 101% | 101% | 111% | 107% | 102% | 103%
CN(C)c1ccc(/C=C/c2ccnc3ccccc23)cc1 | 43.1% | 20.2% | 2.49% (active) | 26.9% | 19.9% | 24.8% | 72.1% | 29.9%
Cc1ccc2c(c1)sc(-c1ccc(N(C)C)cc1)[n+]2C | 1.38% (active) | 11.9% | 9.68% (active) | 12.3% | 3.8% (active) | -8.72% (active) | 2.49% (active) | 5.09% (active)
CCC(C)(O)Cc1ccc(Cl)cc1 (stereo not given) | 94.9% | 98.5% | 101% | 99.4% | 92.8% | 97.7% | 109% | 101%
Cc1nn(CCO)c(C)c1N=[N+]([O-])c1c(C)nn(CCO)c1C | -3.43% (active) | 50.5% | -25.4% (active) | -61.2% (active) | 4.45% (active) | -81.9% (active) | 109% | 81%
OC(c1cc(C23CC4CC(CC(C4)C2)C3)nc2c(Cl)cc(Cl)cc12)C1CCCCN1 (stereo not given) | -74.3% (active) | 37.7% | -66.1% (active) | -68.1% (active) | -80.7% (active) | -84% (active) | -71.7% (active) | -91.4% (active)
CCCCCCCCc1cc(Cl)c(O)c(Cl)c1 | 101% | 116% | 102% | 117% | 118% | 103% | 112% | 101%
COc1cc(OC)c(/C=C/c2c3ccccc3cc[n+]2C)c(OC)c1 | 13% | 17.8% | 2.01% (active) | 28.2% | 12.9% | 18.5% | 21.8% | 6.03% (active)

Compound | growth (T-47D breast) | growth (BT-549 breast) | growth (MDA-MB-435 melanoma) | growth (SW-620 colon) | growth (MCF7 breast) | growth (HCT-116 colon) | growth (HCC-2998 colon) | growth (KM12 colon)
CCCCOS(=O)(=O)c1ccccc1 | 106% | 103% | 95.8% | 110% | 102% | 108% | 117% | 109%
Cc1ccccc1NC(=O)Cc1csc2[n+]1C(=O)/C(=C/c1ccc([N+](=O)[O-])cc1)S2 | 84.2% | 88.9% | 97.5% | 107% | 92.7% | 84.4% | 82.2% | 98.4%
O=C1C=Cc2ccccc2/C1=C/c1nc(-c2ccccc2)oc1O | 65.5% | 102% | 97.5% | 97.4% | 39.6% | 81.5% | 129% | 92.1%
CC(/C=N/NC(N)=S)Cc1ccc(C(C)C)cc1 (stereo not given) | 16.6% | 64.1% | 49.2% | 63.5% | 49.9% | 51.4% | 51.9% | 89.5%
OC(Cc1cc(CC(O)(C(F)(F)F)C(F)(F)F)nc(CC(O)(C(F)(F)F)C(F)(F)F)c1)(C(F)(F)F)C(F)(F)F | -1.31% (active) | 11.3% | 0.574% (active) | 14.6% | 4.14% (active) | 3.99% (active) | 23.9% | 1.25% (active)
OC(c1cc(-c2ccc(Cl)cc2)nc2c(Cl)cccc12)C1CCCCN1 (stereo not given) | -82.9% (active) | 73.6% | -78.8% (active) | -86.2% (active) | -88.7% (active) | -28.8% (active) | -68.9% (active) | -89% (active)
CCOc1ccc2c(c1)/C(=C\C=C\C1CC(C)C3CC(OCC)CCC3N1CC)CC(C)N2CC (stereo not given) | 9.32% (active) | 0.574% (active) | -20.6% (active) | 17.1% | 3.06% (active) | 10.7% | 28.5% | 0.998% (active)
NC(=S)N/N=C\c1nccc2c(C(F)(F)F)cccc12 | 13.9% | 7.77% (active) | 32.6% | 29.8% | 10.5% | 9.27% (active) | 26.6% | 16%
O=C(Cc1ccccc1)C(F)(F)F | 95.4% | 97.5% | 104% | 108% | 103% | 95.5% | 108% | 103%
O=C(O)c1cc2c(s1)C(=O)c1sccc1C2=O | 36% | -89.8% (active) | -99.6% (active) | -3.95% (active) | -56.6% (active) |  | 8.88% (active) | 79.9%
Oc1ccc(Nc2ccc3ccccc3c2)cc1 | 52.6% | 74.3% | 51.3% | 66.2% | 64.7% | 70.8% |  | 35.6%
C(=N\Nc1ccc2ccccc2n1)/c1ccccn1 | 18.9% | 43.9% | 37.5% | 23.5% | 15.9% |  | 17.1% | 29.1%
O=C1CSC(=S)N1Cc1cccnc1 | 18.5% | 51.7% | 37% | 17% | 10.5% | 42.3% | 126% | 7.96% (active)
NC(=S)N/N=C/c1ncccc1O | 25.2% | 35.4% | 29.6% | 35% | 6.89% (active) | 5.32% (active) |  | 25.9%
O=[N+]([O-])c1cc(-c2ccccc2)c(O)c([N+](=O)[O-])c1 | 83.2% | 52.2% | 85.5% | 98.2% | 77% | 86.8% |  | 84.1%
CCCc1cc(=O)oc2c3c(c4c(c12)OC(C)(C)CC4)OC(C)[C@H](C)[C@@H]3O (stereo not given in full) | 67.9% | 108% | 112% | 84.3% | 70% |  | 116% | 97.8%
O=C(c1ccccc1)C(Br)[N+](=O)[O-] (stereo not given) | 65.3% | 92.6% | 96% | 38.8% | 58.8% |  | 111% | 100%
CCOC(=O)/C(=C\c1ccc2ccccc2c1)P(=O)(OCC)OCC | 32.4% | 39.8% | 24% | 2.35% (active) | 15.3% |  | 13.6% | 39.2%
